The text below walks through data of PubChem BioAssay (Tox21).

Activity calls are given as the source filed them. Unless noted, the call rests on the fitted dose curve; in most records, active means well fitted curve in the direction sought with a large enough effect in the repeat runs; inconclusive means weak or mixed curves; inactive means no such curve, though single readings can be large; an effect the other way counts as inactive or inconclusive.

The nature of test [1]: qHTS assay to identify small molecule antagonists of the glucocorticoid receptor (GR) signaling pathway - cell viability counter screen (AID 720693). Further: nearly all actives have a fitted effect of over 55% in size. In general terms: In qHTS, concentration-response curves come from the screen itself.
Test [2] can be described thus: qHTS assay for identifying genotoxic compounds that show differential cytotoxicity against isogenic chicken DT40 cell lines with known DNA damage response pathways - wild type cell line (AID 743012). Further: nearly all actives have a fitted effect of over 60% in size. Further: potency means the concentration at half of the fitted maximal effect. The method, boiled down: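 Wild type DT40, 300 cells/well, ~0.5 h settle at 37 C/5% CO2; compounds in DMSO added by pintool; 40 h at 37 C/5% CO2; CellTiter-Glo, 30 min RT; luminescence.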

Test [3] can be described thus: qHTS assay for identifying genotoxic compounds that show differential cytotoxicity against isogenic chicken DT40 cell lines with known DNA damage response pathways - Rad54/Ku70 mutant cell line (AID 743015). Further: nearly all actives have a fitted effect of over 60% in size. Further: potency means the concentration at half of the fitted maximal effect.
A short description of test [4]: qHTS assay to identify small molecule antagonists of the androgen receptor (AR) signaling pathway - cell viability counter screen (AID 743033; further: nearly all actives have a fitted effect of over 45% in size; further: potency means the concentration at half of the fitted maximal effect).
Test [5] in a line: qHTS assay to identify small molecule antagonists of the thyroid receptor (TR) signaling pathway - cell viability counter screen (AID 743064). Further: nearly all actives have a fitted effect of over 50% in size. Further: potency means the concentration at half of the fitted maximal effect. In outline:
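Same-well viability check: GH3.TRE-Luc cells stimulated with 1 nM T3 alongside test compound for 23.5 h, followed by CellTiter-Fluor fluorescence.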

Test [6] is described as follows: qHTS assay to identify small molecule antagonists of the thyroid receptor (TR) signaling pathway (AID 743065). Further: nearly all actives have a fitted effect of over 55% in size. Further: potency means the concentration at half of the fitted maximal effect. The method, boiled down: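 GH3.TRE-Luc rat pituitary cells (two TREs driving luciferase) were dosed with compound, then stimulated with 1 nM T3 (final) for 23.5 h at 37 C. ONE-Glo luminescence was the read-out, with CellTiter-Fluor fluorescence as the cytotoxicity counter-screen.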

Test [7] concerns thyroid hormone receptor (rat, GH3 cells). Nature of the test: qHTS assay to identify small molecule agonists of the thyroid receptor (TR) signaling pathway (AID 743066; calls by dose curve).
In test [8] the target is Estrogen receptor (Homo sapiens) (UniProt P03372). In words: qHTS assay to identify small molecule antagonists of the estrogen receptor alpha (ER-alpha) signaling pathway (AID 743069; active means well fitted curve in the direction sought with a large enough effect in the signal ratio in the repeat runs, not every such curve was filed as active; inconclusive means weak or mixed curves, or effect the other way; inactive means no such curve, though single readings can be large or run the other way; the % refers to the signal ratio). In outline:
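HEK293 ER-alpha-UAS-bla GripTite cells, held overnight in 2% charcoal-stripped FBS, 5,000 cells/well, preincubated 4 h, then compound plus 17beta-estradiol for 18 h at 37C. Beta-lactamase read by LiveBLAzer B/G FRET substrate, 2 h at room temperature.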

A short description of test [9]: qHTS assay to identify small molecule antagonists of the estrogen receptor alpha (ER-alpha) signaling pathway - cell viability counter screen (AID 743074; calls by dose curve;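 further: HEK293 cells carrying ER-alpha-UAS-bla reporter stimulated with 17beta-estradiol; nearly all actives have a fitted effect of over 45% in size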).
The target in test [10] is Estrogen receptor (Homo sapiens) (UniProt P03372). Nature of the test: qHTS assay to identify small molecule agonists of the estrogen receptor alpha (ER-alpha) signaling pathway (AID 743075; calls by dose curve; further: potency means the concentration at half of the fitted maximal effect).
Sequence of Estrogen receptor (Homo sapiens) (P03372 whole entry, looked up): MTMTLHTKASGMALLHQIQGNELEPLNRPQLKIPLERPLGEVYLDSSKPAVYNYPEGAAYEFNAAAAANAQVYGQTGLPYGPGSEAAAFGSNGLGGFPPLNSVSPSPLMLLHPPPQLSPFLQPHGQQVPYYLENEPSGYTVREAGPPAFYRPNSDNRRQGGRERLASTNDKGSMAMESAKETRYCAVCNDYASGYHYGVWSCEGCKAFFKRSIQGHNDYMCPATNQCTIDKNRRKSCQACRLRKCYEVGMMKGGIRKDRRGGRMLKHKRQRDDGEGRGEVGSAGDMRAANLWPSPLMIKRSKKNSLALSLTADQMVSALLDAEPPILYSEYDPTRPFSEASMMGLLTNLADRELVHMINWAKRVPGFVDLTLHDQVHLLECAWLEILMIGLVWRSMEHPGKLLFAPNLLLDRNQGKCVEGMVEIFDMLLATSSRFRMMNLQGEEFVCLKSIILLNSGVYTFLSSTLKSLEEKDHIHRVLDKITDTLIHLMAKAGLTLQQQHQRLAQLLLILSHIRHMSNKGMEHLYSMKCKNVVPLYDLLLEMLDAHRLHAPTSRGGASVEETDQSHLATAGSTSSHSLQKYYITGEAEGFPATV
The target is the same in test [11]. Nature of the test: qHTS assay to identify small molecule agonists of the estrogen receptor alpha (ER-alpha) signaling pathway using the BG1 cell line (AID 743079). Further: nearly all actives have a fitted effect of over 20% in size. Further: potency means the concentration at half of the fitted maximal effect.
Test [12] in a line: qHTS assay to identify small molecule antagonists of the estrogen receptor alpha (ER-alpha) signaling pathway using the BG1 cell line (AID 743080; calls by dose curve; further: nearly all actives have a fitted effect of over 25% in size; further: potency means the concentration at half of the fitted maximal effect). The method, boiled down:
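Antagonist mode: compounds in DMSO were pinned onto BG1-Luc-4E2 cells alongside 17beta-estradiol agonist, incubated 21.5 h, and ERE-driven luciferase measured with ONE-Glo. Cytotoxicity was multiplexed using CellTiter-Fluor fluorescence.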

Test [13] can be described thus: qHTS assay to identify small molecule antagonists of the estrogen receptor alpha (ER-alpha) signaling pathway using the BG1 cell line - cell viability counter screen (AID 743081).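 Further: compound given together with 17beta-estradiol as the ER stimulus; series mostly up to about 70 µM; nearly all actives have a fitted effect of over 45% in size.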
A further test concerns the target Aromatase (Homo sapiens) (UniProt P11511). In words: qHTS assay to identify aromatase inhibitors (AID 743083). Further: nearly all actives have a fitted effect of over 55% in size. Further: potency means the concentration at half of the fitted maximal effect.
The nature of test [14]: qHTS assay for identifying genotoxic compounds that show differential cytotoxicity against isogenic chicken DT40 cell lines with known DNA damage response pathways - Rev3 mutant cell line (AID 743014). Further: nearly all actives have a fitted effect of over 55% in size. Further: potency means the concentration at half of the fitted maximal effect.
The target in test [15] is Androgen receptor (Homo sapiens) (UniProt P10275). Nature of the test: qHTS assay to identify small molecule agonists of the androgen receptor (AR) signaling pathway (AID 743036; active means well fitted activation curve with a large enough effect in the signal ratio in the repeat runs, with a control signal flat, not every such curve was filed as active; inconclusive means weak or mixed curves, or effect the other way; inactive means no such curve, though single readings can be large or run the other way; the % refers to the signal ratio). In outline:
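Agonist activity was scored by beta-lactamase reporter fluorescence in stably transfected HEK293 cells exposed to compounds for 16 h at 37C and 5% CO2. Substrate loading took 2 h at room temperature.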

The target is the same in test [16]. Nature of the test: qHTS assay to identify small molecule agonists of the androgen receptor (AR) signaling pathway using the MDA cell line (AID 743040; further: nearly all actives have a fitted effect of over 20% in size). The method, boiled down: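 MDA-kb2 breast carcinoma cells carrying MMTV-luciferase (responsive to AR and GR), plated 5 h then treated 16 h with compounds at 37C, 0% CO2. Read-out was ONE-Glo luminescence after 30 min at room temperature.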

Test [17] in a line: qHTS assay to identify small molecule antagonists of the androgen receptor (AR) signaling pathway using the MDA cell line - cell viability counter screen (AID 743041; further: nearly all actives have a fitted effect of over 45% in size). The method, boiled down: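 MDA-kb2 AR-luc cells (MMTV-luciferase, AR/GR responsive) treated with compounds plus R1881 agonist for 16 h at 37C. CellTiter-Fluor added at 15.5 h; fluorescence read after 30 min in the same wells.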

Test [18] addresses Androgen receptor (Homo sapiens) (UniProt P10275). In words: qHTS assay to identify small molecule antagonists of the androgen receptor (AR) signaling pathway using the MDA cell line (AID 743042; further: nearly all actives have a fitted effect of over 55% in size). In outline: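 MDA-kb2 breast carcinoma cells carrying MMTV-luciferase (AR/GR responsive) were co-treated with compounds and the agonist R1881 for 16 h at 37C. Inhibition read as ONE-Glo luminescence; CellTiter-Fluor fluorescence measured in parallel for cytotoxicity.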

For test [19] the target is unchanged. Nature of the test: qHTS assay to identify small molecule antagonists of the androgen receptor (AR) signaling pathway (AID 743035; active means well fitted inhibition curve with a large enough effect in the signal ratio in the repeat runs, not every such curve was filed as active; inconclusive means weak or mixed curves, or effect the other way; inactive means no such curve, though single readings can be large or run the other way; the % refers to the signal ratio). In outline:
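Fluorescence from a beta-lactamase FRET substrate (LiveBLAzer B/G, 2 h, room temperature) measured inhibition of R1881-stimulated signaling in GeneBLAzer AR-UAS-bla HEK293 cells exposed to compound for 16 h at 37C.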

Sequence of Aromatase (Homo sapiens) (P11511 whole entry, looked up): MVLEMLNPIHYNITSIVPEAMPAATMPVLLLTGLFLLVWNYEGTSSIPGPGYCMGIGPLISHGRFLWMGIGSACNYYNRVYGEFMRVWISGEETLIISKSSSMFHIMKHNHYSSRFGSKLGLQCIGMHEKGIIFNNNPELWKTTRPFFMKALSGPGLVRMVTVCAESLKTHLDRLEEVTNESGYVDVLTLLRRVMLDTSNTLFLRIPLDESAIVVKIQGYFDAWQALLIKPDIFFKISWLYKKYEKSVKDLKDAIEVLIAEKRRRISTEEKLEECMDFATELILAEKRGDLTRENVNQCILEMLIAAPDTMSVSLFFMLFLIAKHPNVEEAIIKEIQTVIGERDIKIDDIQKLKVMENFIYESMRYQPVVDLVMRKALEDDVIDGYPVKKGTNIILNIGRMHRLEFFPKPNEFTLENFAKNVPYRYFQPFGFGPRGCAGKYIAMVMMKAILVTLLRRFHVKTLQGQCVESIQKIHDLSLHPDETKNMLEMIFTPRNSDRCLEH
Sequence of Androgen receptor (Homo sapiens) (P10275 whole entry, looked up): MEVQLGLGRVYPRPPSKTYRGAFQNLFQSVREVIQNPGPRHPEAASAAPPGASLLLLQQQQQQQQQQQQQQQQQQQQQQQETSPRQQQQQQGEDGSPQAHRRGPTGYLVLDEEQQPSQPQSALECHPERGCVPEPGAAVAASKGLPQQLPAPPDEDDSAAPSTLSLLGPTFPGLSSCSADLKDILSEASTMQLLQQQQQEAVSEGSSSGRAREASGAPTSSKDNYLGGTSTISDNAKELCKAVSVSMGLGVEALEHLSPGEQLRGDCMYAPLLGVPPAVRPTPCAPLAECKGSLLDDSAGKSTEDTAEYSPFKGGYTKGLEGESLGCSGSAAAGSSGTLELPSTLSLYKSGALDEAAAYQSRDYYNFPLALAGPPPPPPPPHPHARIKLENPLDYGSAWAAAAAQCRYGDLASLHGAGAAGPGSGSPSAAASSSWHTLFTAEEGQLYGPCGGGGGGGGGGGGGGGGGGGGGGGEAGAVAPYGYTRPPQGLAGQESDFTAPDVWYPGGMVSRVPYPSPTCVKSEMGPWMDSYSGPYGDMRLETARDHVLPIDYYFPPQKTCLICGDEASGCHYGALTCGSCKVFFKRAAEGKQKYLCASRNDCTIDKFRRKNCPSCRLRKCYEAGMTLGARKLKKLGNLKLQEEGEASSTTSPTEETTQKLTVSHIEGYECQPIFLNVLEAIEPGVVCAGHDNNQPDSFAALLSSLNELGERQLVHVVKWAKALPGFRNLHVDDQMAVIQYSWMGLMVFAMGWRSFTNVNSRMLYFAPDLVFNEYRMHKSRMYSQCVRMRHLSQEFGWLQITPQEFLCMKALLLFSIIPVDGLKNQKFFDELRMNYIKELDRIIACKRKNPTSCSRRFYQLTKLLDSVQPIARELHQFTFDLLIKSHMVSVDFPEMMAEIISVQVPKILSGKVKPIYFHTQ

For `CC(=O)[C@H]1CC[C@H]2[C@@H]3CC[C@H]4C[C@](C)(O)CC[C@]4(C)[C@H]3CC[C@]12C`, the Potency result in test [1], in test [2], in [3], in test [4], in test [5] and in test [6] was “inactive” each time. The Potency result in [7], in test [8], in test [9], in test [10], in test [11] and in test [12] was “inactive” each time. Besides, the Potency entry (in test [13]; in the test with Aromatase (Homo sapiens)) was “inactive” in each case.
Take `CCOP(=S)(OCC)Oc1nc(Cl)c(Cl)cc1Cl`: the Potency result in [1], in test [14], in [3], in test [4], in [16] and in test [17] was “inactive” throughout. Moreover, the Potency result in test [18], in [5], in test [7], in [8], in test [9] and in test [10] was “inactive” in each case. Further, the Potency entry (in test [11]; in [12]; in [13]; with Aromatase (Homo sapiens)) was “inactive” each time. Besides, the compound was classed as inactive in test [15].
As for `CC(C)N(CCC(C(N)=O)(c1ccccc1)c1ccccn1)C(C)C` (configuration not stated), the Potency entry in [1], in test [2], in test [3], in test [4], in [5] and in test [6] was “inactive” throughout. The Potency result (in test [7]; in test [9]; in test [13]; in the test with Aromatase (Homo sapiens)) was “inactive” throughout.
As for `CCCCCCCCCC(=O)O[C@H]1CC[C@H]2[C@@H]3CCC4=CC(=O)CC[C@@H]4[C@H]3CC[C@]12C`, the Potency result in [1], in test [2], in [3], in test [4], in test [17] and in [5] was “inactive” in each case. Besides, the Potency result (in test [6]; in test [7]; in [12]; in [13]; with Aromatase (Homo sapiens)) was “inactive” in each case. In addition, the Potency in test [10] is 0.848 µM [inconclusive] (active); in [11], 0.188 µM (active).
In the case of `COC(N)=O`, the Potency entry in test [1], in [3], in test [4], in test [17], in test [5] and in [6] was “inactive” in each case. The Potency entry in [7], in test [8], in test [9], in [10], in [11] and in test [12] was “inactive” each time. The Potency result (in test [13]; with Aromatase (Homo sapiens)) was “inactive” each time.
In the case of `NNC(=O)c1cccnc1`, the Potency result in test [1], in test [2], in [3], in test [4], in [17] and in test [5] was “inactive” each time. The Potency result in [6], in test [7], in test [8], in [9], in test [10] and in test [12] was “inactive” in each case. Moreover, the Potency entry (in [13]; in the test with Aromatase (Homo sapiens)) was “inactive” in each case.
Turning to `C=CC(=O)OCCCCO`, the Potency entry in [1], in [4], in test [17], in [7], in [9] and in [11] was “inactive” each time. In addition, the Potency entry in [12] and in test [13] was “inactive” throughout. In addition, the Potency in test [3] is 61.1 µM (active).
On to `CC(C)O.CC(C)O.OCCN(CCO)CCO.OCCN(CCO)CCO.[Ti]`, for which the Potency entry in test [1], in test [14], in [3], in [4], in test [17] and in test [5] was “inactive” each time. Further, the Potency entry in test [6], in [7], in [9] and in test [13] was “inactive” each time.
With `Cc1c(F)c(F)c(COC(=O)C2C(/C=C(\Cl)C(F)(F)F)C2(C)C)c(F)c1F` (configuration not stated), the Potency result in test [1], in [14], in [4], in [5], in test [7] and in test [8] was “inactive” throughout. Besides, the Potency entry (in test [9]; in test [10]; in test [11]; in [12]; in test [13]; with Aromatase (Homo sapiens)) was “inactive” each time.
Regarding `Cc1ccccc1CCl`, the Potency result in [1], in test [2], in test [3], in test [4], in [17] and in test [5] was “inactive” throughout. For the same compound, the Potency result (in [6]; in test [7]; in [9]; in test [13]; with Aromatase (Homo sapiens)) was “inactive” in each case.
Consider `O=C(CBr)c1ccccc1`, for which the Potency result in test [1], in [4], in test [17], in [5], in [6] and in [7] was “inactive” throughout. Also, the Potency result (in test [8]; in test [9]; in [10]; in [12]; in test [13]; in the test with Aromatase (Homo sapiens)) was “inactive” in each case. In addition, the Potency was 61.5 µM (active) in test [14] and 54.8 µM (active) in test [11].
Regarding `Brc1ccc(Oc2ccccc2)cc1`, the Potency result in test [1], in [14], in test [4], in test [17], in [5] and in [6] was “inactive” each time. In addition, the Potency entry in test [7], in test [8], in [9], in [10], in test [11] and in [12] was “inactive” throughout. The Potency entry (in [13]; with Aromatase (Homo sapiens)) was “inactive” in each case.
With `NCCCNCCCN`, the Potency result in [1], in test [16], in test [18] and in test [13] was “inactive” throughout. For the same compound, the Potency in test [14] was 55.3 µM (active); in test [3], 62.1 µM (active); in test [4], 49.7 µM (active); in test [5], 62.1 µM (active); in test [6], 62.1 µM (active); with Aromatase (Homo sapiens), 62.1 µM (active).
Consider `Cc1cc(=O)[nH]o1`, for which the Potency entry in test [1], in test [2], in test [4], in [16], in [17] and in test [18] was “inactive” in each case. Further, the Potency result in [5], in test [8], in [9], in test [10], in [11] and in test [12] was “inactive” each time. The Potency entry (in [13]; with Aromatase (Homo sapiens)) was “inactive” in each case. In addition, the compound was called inactive in test [15].
Regarding `CCCCNP(N)(N)=S`, the Potency result in test [1], in [14], in test [3], in test [4], in [17] and in [5] was “inactive” in each case. Moreover, the Potency result in test [6], in test [7], in test [8], in [9], in test [10] and in test [12] was “inactive” in each case. Also, the Potency entry (in test [13]; with Aromatase (Homo sapiens)) was “inactive” in each case.
Take `CC(C)=CCOc1c2occc2cc2ccc(=O)oc12`: the Potency result in [1], in [4], in [19], in test [16], in test [18] and in [5] was “inactive” each time. Also, the Potency result in [6], in test [7], in test [8], in test [9], in test [10] and in test [11] was “inactive” throughout. Further, the Potency entry (in [12]; with Aromatase (Homo sapiens)) was “inactive” each time. Moreover, in test [2], the Potency was 26.6 µM (active). Also, in test [15], the outcome was inactive.
Turning to `CO/C=C(/C(=O)OC)c1ccccc1COc1cccc(C(F)(F)F)n1`, the Potency was 0.0769 µM (active) in test [2]; 0.0769 µM (active) in [14]; 0.0485 µM (active) in [3]; 3.46 µM (active) in [4]; 0.432 µM (active) in [6]; 1.38 µM [inconclusive] (active) in [10]. Further, the Potency in test [12] was 2.17 µM (active); in the test with Aromatase (Homo sapiens), 68.5 µM (active). In addition, the Potency entry in test [5] and in test [7] was “inactive” in each case.
